Hit rate of the full screen: of about 2,100 compounds, about 260 (12%) were called active. Roughly 58% stayed inconclusive and do not appear here. Calls follow the shape of the dose curve; as a rule, active = well fitted cell-killing curve with a large enough effect; inconclusive = small, poorly fitted or top-dose-only effect, or effect the other way; inactive = flat fitted curve, though single readings scatter. The list shows a part of the results. Entries that show only a call come without a potency.
experiment: Viability Counterscreen for Confirmatory qHTS for Inhibitors of ATXN expression; details: HEK-293 ATXN2-luc cells viability, CellTiter-Fluor, 24 h; also: nearly all actives have a fitted effect of over 50% in size
Excerpt: PI: Daniel Scoles Ph.D. University of Utah School of Medicine, Salt Lake City, Utah MLPCN Grant: NS073009 Spinocerebellar ataxia type 2 (SCA2) is a multisystem neurodegenerative disease caused by a dominantly acting mutation leading to expansion of a polyQ domain in the ataxin-2 protein (ATXN2). SCA2 patients develop progressive ataxia and later lose function in other neuronal systems. Prominent parkinsonian signs develop in some patients. Like many neurodegenerative disorders, no symptomatic or disease-modifying treatments are known. The primary objective of the proposed research is to identify compounds inhibiting ATXN2 expression and to test them for efficacy in SCA2 mouse models. We have developed a cell-based assay paired with an in vivo mouse model using identical luciferase expression constructs. This approach takes advantage of an ATXN2-luciferase transgene, with the luciferase gene flanked by the upstream and downstream portions of the ATXN2 gene. Here we describe a 5-7 dose quantitative high thoroughput screen (qHTS) for compounds lowering ATXN2 expression. We screened the NIH Molecular Libraries Small Molecule Repository (MLSMR) and NCGC's mechanistically annotated (MIPE) and drug repurposing (NPC) collections of compounds for lowering expression of an ATXN2-luciferase reporter in HEK-293 cells. The assay is a multiplexed cell viability assay to ensure target reduction in the absence of cytotoxicity. Secondary qHTS assays included a CMV-luciferase reporter expressed in HEK-293 cells as well as a biochemical assay using recombinant luciferase to detect inhibitors of the reporter enzyme. Compounds that inhibit ATXN2 expression but is not cytotoxic were selected for confirmatory and secondary screens.
PROTOCOL TABLE (as described by Inglese J, Shamu CE and Guy RK. 2007) SEQUENCE No. (e.g., 1, 2, 3, etc.); […] (e.g., Cells, Incubation, Reagent, etc.); VALUE; DESCRIPTION. 1; Cells; 4 uL; white, solid bottom, 1536-well Greiner assay plate. 2; Incubation; 2 hr; 37 degree C in 5% humidified CO2. 3; Compounds; 23 nL; Kalypsis pintool (Wako USA) equipped with a 1536-well pin head. 4; Incubation; 24 hr; 37 degree C in 5% humidified CO2. 5; Reagent; 1 uL; Gly-Phe-7-Amino-4-trifluoromethylcoumarin. 6; Incubation; 30 min; 37 degree C in 5% humidified CO2. 7; Detection; Fluorescence; ViewLux plate reader (PerkinElmer). 8; Reagent; 3 uL; SteadyGlo luciferase solution (Promega). 9; Incubation; 5 min; room temperature. 10; Detection; Luminescence; ViewLux plate reader (PerkinElmer). NOTES (numbers refer to Sequence numbers above) 1. S2 cells expressing ATXN2-luciferase reporter were suspended in phenol-red free DMEM and dispensed in assay plates using a Multidrop Combi dispenser (Thermo Fisher Scientific). Wells containing medium only were plated on each plate, and values were used to normalize (100% inhibition) in the luciferase and CellTiter-Fluor assays. 2. Assay plates were incubated. Evaporation was prevented by covering assay plates with metal lids containing holes to allow gas diffusion. 3. Compounds were added in a dose response manner with the final concentrations of 57, 11.4, 2.28, 0.46, 0.091, 0.018, 0.0037 uM. Vehicle-only plates, with DMSO being pin-transferred to columns 5-48, were inserted uniformly at the beginning and the end of each library to monitor and record any shifts in assay performance. 5. 125 uM Gly-Phe-7-Amino-4-trifluoromethylcoumarin (MP Biomedicals) working concentration was used at a final concentration of 25 uM. 7. To assess cell viability; the assay plates were read using the ViewLux high-throughput CCD imager (PerkinElmer), wherein single end-point fluorescence measurement was acquired (excitation 405/10; emission 540/25 nm). 8. Detection reagent SteadyGlo Luciferase (Promega) was added to the assay plate. 10. Luminescence is then measured on the ViewLux imager equipped with a clear emission filter using a 2 sec exposure. […]
Potency is read from the fitted curve at half-maximal effect.

| SMILES | Potency |
| --- | --- |
| N#Cc1cn(C2OC(CO)C(O)C2O)c2ncnc(N)c12 (stereo not drawn) | inactive |
| CCn1c(O)c(/C=N/NC(=O)c2ccccc2)c(=O)n(CC)c1=S | inactive |
| CN1C2CCC1/C(=C/c1ccccn1)C(=O)/C2=C\c1ccccn1 | 1.26 µM (active) |
| COC(=O)c1nc(-c2ccc3c(n2)C(=O)C(N)=C(OC)C3=O)c(N)c(-c2ccc(OC)c(OC)c2O)c1C | 15.8 µM (active) |
| c1ccc2sc(N3CCNCC3)nc2c1 | inactive |
| CC(C)CCNC(=O)c1c(N)n(Cc2ccc3c(c2)OCO3)c2nc3ccccc3nc12 | inactive |
| COc1cccc2c1C(=O)c1c(O)c3c(c(O)c1C2=O)CC(O)(C(C)=NO)CC3OC1CC(N)C(O)C(C)O1 (stereo not drawn) | 17.8 µM (active) |
| O=C1NC(=O)N(CCc2ccc(F)cc2)C(=O)/C1=C/C=C/c1ccccc1 | 11.2 µM (active) |
| O=c1[nH]c2ccccc2n1C1CCN(C(CCc2ccccc2)c2nnnn2C2CCCC2)CC1 (stereo not drawn) | 22.4 µM (active) |
| CCC(C)N1C(=O)/C(=C\c2cnc(N(C)C)nc2)C(=O)NC1=S (stereo not drawn) | inactive |
| COC1C(O)C(C)OC(OC2C(Oc3cccc4c(O)c5c(=O)oc6ccc(C)c7c(=O)oc(c34)c5c67)OC(C)C(O)C2O)C1O (stereo not drawn) | inactive |
| CC(=O)OC1(C)CC(C)C(=O)C(C(O)CC2CC(=O)NC(=O)C2)C1 (stereo not drawn) | inactive |
| COC(=O)C(O)(c1ccc(NC(=S)NC(=O)c2ccc(Cl)cc2Cl)c(C)c1)C(F)(F)F (stereo not drawn) | inactive |
| NC(Cc1ccc(Cl)cc1)c1csc(Nc2ccccn2)n1 (stereo not drawn) | 25.1 µM (active) |
| Cc1cccc(-n2c(/C=C/c3ccc([N+](=O)[O-])o3)nc3ccccc3c2=O)c1 | 7.08 µM (active) |
| CCC1(OC(=O)CN)C(=O)OCc2c1cc1n(c2=O)Cc2cc3ccccc3nc2-1 (stereo not drawn) | inactive |
| C#CCCC[C@@H]1OC(=O)CNC(=O)C([C@@H](C)CC)NC(=O)[C@@H]2CCCN2C(=O)C([C@@H](C)CC)OC(=O)[C@H](Cc2ccccc2)N(C)C(=O)[C@H](C(C)C)NC(=O)C1(C)C (stereo partly drawn) | 22.4 µM (active) |
| Cc1ccc(/C=C2\C(=O)NC(=S)N(c3ccccc3F)C2=O)s1 | 8.91 µM (active) |
| Cc1c2ccncc2c(C)c2c1[nH]c1ccccc12 | 22.4 µM (active) |

| SMILES | Potency |
| --- | --- |
| N#Cc1c(Br)n(C2OC(CO)C(O)C2O)c2ncnc(N)c12 (stereo not drawn) | inactive |
| COc1ccc(N=Cc2c(O)n(-c3ccc(C)cc3)c(=O)[nH]c2=O)cc1 | inactive |
| COc1ccc(CCNCc2ccc(F)cc2)cc1OC | inactive |
| CC(C)(C)n1nnnc1C(CCc1ccccc1)N1CCC(n2c(=O)[nH]c3ccccc32)CC1 (stereo not drawn) | 22.4 µM (active) |
| CCCCCn1c(NC(=O)c2ccco2)c(C(=O)OCC)c2nc3ccccc3nc21 | 28.2 µM (active) |
| O=[N+]([O-])c1oc2ccc3ccccc3c2c1CCO | 28.2 µM (active) |
| CCCCCn1c(=O)c(C(=O)NCc2ccccn2)c(O)c2ccccc21 | inactive |
| CCOC(=O)[C@]12Cc3ccsc3[C@H]1N(Cc1ccccc1)C(=O)c1ccccc12 | inactive |
| CC[C@@]1(O)C(=O)OCc2c1cc1n(c2=O)Cc2cc3c(NC(=O)CN)cccc3nc2-1 | inactive |
| CC(=NCCc1c[nH]c2ccccc12)c1c(O)n(Cc2ccccc2)c(=O)[nH]c1=O | inactive |
| Cc1cccc(C)c1-n1nnnc1C(c1cc2ccccc2o1)N1CCC(n2c(=O)[nH]c3ccccc32)CC1 (stereo not drawn) | 8.91 µM (active) |
| C1=NCCc2c1[nH]c1ccccc21 | inactive |
| CCCCCCC(=O)N/N=C/c1c(O)n(CCCC)c(=S)[nH]c1=O | inactive |
| O=C(Nc1ccc(OC(=O)N2CCCCC2)cc1)N1CCOCC1 | inactive |
| O=C(NN=Cc1ccc(N(CCCl)CCCl)cc1)c1cc(=O)[nH]c(=O)[nH]1 | inactive |
| CCOC(=O)c1c(N)n(CCN2CCCCC2)c2nc3ccccc3nc12 | inactive |
| C=CCCC[C@@H]1OC(=O)CNC(=O)C([C@@H](C)CC)NC(=O)[C@@H]2CCCN2C(=O)C([C@@H](C)CC)OC(=O)[C@H](Cc2ccccc2)N(C)C(=O)[C@H](C(C)C)NC(=O)C1(C)C (stereo partly drawn) | 3.16 µM (active) |
| CSCCC(c1nnnn1-c1c(C)cccc1C)N1CCC2(CC1)C(=O)NCN2c1ccccc1 (stereo not drawn) | 31.6 µM (active) |
| C[C@]12CC[C@H](O)C[C@H]1CC[C@@H]1C2CC[C@]2(C)[C@@H](C3=CC(=O)OC3)[C@@H](O)C[C@]12O (stereo partly drawn) | inactive |

Reference: PubChem BioAssay AID1745850 (National Center for Advancing Translational Sciences (NCATS), 2022)
